# Screening results deposited in PubChem by National Center for Advancing Translational Sciences (NCATS).
# Rows were chosen to be rich in hits. Some 19% of all compounds tested hit in one or more screens of this group.
# TDP1 inh – blocks human tyrosyl-DNA phosphodiesterase 1; Q9NUW8; recombinant TDP1, AlphaScreen DNA substrate cleavage; Potency, µM (series often up to 130 µM), for the others: at the top dose activity change, negative = inhibition, most hits filed as inhibitors; AID 485290; actives 0.28% (n = 350,000); also: nearly all actives have a fitted effect of over 40% in size
#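 Signal: AlphaScreen proximity between streptavidin donor and anti-FITC acceptor beads on intact substrate. Reaction: Tdp1 1 nM, substrate 15 nM final, 5 min RT after 15 min compound preincubation.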
# RORg inh – inhibitors of mouse ROR gamma transcriptional activity; Drosophila S2 Gal4-RORgamma UAS-luciferase reporter, 20 h; P51450; Potency, µM (highest dose often 53.6 µM), for the others: at the top dose activity change, negative = inhibition, actives largely listed as inhibitors; actives 5.4% (n = 310,000); also: nearly all actives have a fitted effect of over 60% in size
# Target sequence (P51450 whole entry, looked up, the tested form may be a part): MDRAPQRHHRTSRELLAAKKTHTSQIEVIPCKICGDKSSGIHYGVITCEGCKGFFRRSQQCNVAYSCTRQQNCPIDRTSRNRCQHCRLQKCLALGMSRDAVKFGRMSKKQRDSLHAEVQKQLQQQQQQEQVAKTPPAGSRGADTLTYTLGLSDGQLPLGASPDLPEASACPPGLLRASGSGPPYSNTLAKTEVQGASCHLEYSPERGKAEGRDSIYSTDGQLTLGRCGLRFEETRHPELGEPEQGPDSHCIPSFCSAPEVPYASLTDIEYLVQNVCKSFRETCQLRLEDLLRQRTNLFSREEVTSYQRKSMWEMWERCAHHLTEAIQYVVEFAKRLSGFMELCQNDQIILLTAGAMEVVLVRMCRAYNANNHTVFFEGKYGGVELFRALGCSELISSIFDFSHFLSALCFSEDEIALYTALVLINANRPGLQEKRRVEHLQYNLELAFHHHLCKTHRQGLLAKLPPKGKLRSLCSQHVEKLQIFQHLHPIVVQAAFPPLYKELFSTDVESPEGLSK
#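 Drosophila S2 cells stably expressing Gal4-DBD/mouse RORγ fusion under metallothionein promoter plus UAS-luciferase; compound 1 h, then 700 uM CuSO4 induction for 20 h at ambient temperature; inhibition read as reduced luminescence.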
# DT40 TDP1 CPT – DT40-hTDP1 cell growth loss with CPT; chicken DT40 Tdp1-/-;hTDP1 cells + 20 nM CPT, ATP luminescence, 48 h; Potency, µM (top dose mostly 46.2 µM), without a hit: at the top dose activity change, negative = growth inhibition, usual class: inhibitors; actives 12% (n = 420,000); AID 686979; also: nearly all actives have a fitted effect of over 55% in size
#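 Chicken DT40 Tdp1-/- cells complemented with human TDP1, 400 cells/well, exposed to compounds plus 20 nM camptothecin for at least 48 h at 37 C; viability read as ATP content by CellTiter-Glo luminescence.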
# Gal4-VP16 FLuc – Gal4-VP16 reporter inhibition counter-screen; Drosophila S2 Gal4-VP16 UAS-luciferase, luminescence, 20 h; Potency, µM (titrated, usually from 53.6 µM), without a hit: top-dose activity, negative = inhibition, most hits filed as inhibitors; actives 3.5% (n = 310,000);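 also: Gal4-VP16 expression switched on by copper sulfate through the metallothionein promoter; nearly all actives have a fitted effect of over 50% in size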
# DT40 TDP1 no CPT – qHTS for Inhibitors of human tyrosyl-DNA phosphodiesterase 1 (TDP1): qHTS in cells in absence of CPT; DT40 Tdp1-/- hTDP1 cells, no CPT, ATP luminescence, 48 h; Potency, µM (titrated, usually from 46.2 µM), for the others: at the highest dose activity change, negative = growth inhibition, usual class: inhibitors; actives 15% (n = 420,000); also: nearly all actives have a fitted effect of over 55% in size
#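 Growth kinetics read by CellTiter-Glo luminescence after ≥48 hr at 37 °C. Cells: DT40 Tdp1-/- stably carrying human TDP1, 400 per well, compound exposure in the absence of CPT (DMSO vehicle).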
# Starred values were filed as active, the others as inactive; ? = inconclusive; nt = not tested or not shown; [ ] = another dose, or the depositor's remark. Calls follow the shape of the dose curve; as a rule, active = well fitted curve in the direction sought with a large enough effect; inconclusive = small, poorly fitted or top-dose-only effect, or another doubt; inactive = no such curve, though single readings can be large; an effect the other way counts as inactive or inconclusive. % is scaled to controls: 0 for no effect and ±100 for the full control effect; potency is read from the fitted curve at half-maximal effect.
SMILES,TDP1 inh,RORg inh,DT40 TDP1 CPT,Gal4-VP16 FLuc,DT40 TDP1 no CPT
CC(=O)c1ccc(OCc2cc(C(=O)N3CC[C@@H]4CCCC[C@H]4C3)no2)cc1,-1.7%,18.7%,?,-12.5%,16.4µM*
Cc1cccc(-c2onc3ccc(C(=O)/C=C/N(C)C)cc23)c1,nt,11.9%,?,-9.7%,18.4µM*
COc1ccccc1CNC(=O)c1cc2cccc3c2n1CCS3,2.8%,nt,18.4µM*,nt,?
COc1ccc(C(=O)/C=C2/C(=O)Nc3ccccc32)c(OC)c1,nt,?,4.11µM*,?,2.59µM*
COc1ccc(-c2ccc(-c3cc(=O)oc4cc(OC)c(OC)c(OC)c34)cc2)cc1OC,1.9%[56.1 µM],20.3%,18.4µM*,0.4%,14.6µM*
O=C(Nc1ccc2c(c1)OCCO2)c1oc2ccccc2c1NC(=O)C1CC1,5.0%,26.7%,?,-12.3%,?
O=[N+]([O-])c1cc(S(=O)(=O)N2CCCC2)ccc1OCc1ccccc1,nt,-19.6%,-10.3%,-13.6%,-29.4%
Cc1cc2nc(NC3=NCN(CCN4CCOCC4)CN3)nc(C)c2cc1C,0.0%,-9.5%[10 µM],nt,2.2%,nt
O=C(Nc1cccnc1)c1ccc(COc2ccccc2Br)o1,2.3%,38.6%,?,5.8%,?
COc1ccc(NC(=O)Nc2ccc(C(=O)N3CCOCC3)cc2)c(OC)c1,nt,16.7%,-6.4%,-4.8%,-7.4%
CCOC(=O)C(C)(C)N(Cc1ccc(C)cc1)S(=O)(=O)c1ccc(Cl)c([N+](=O)[O-])c1,5.6%,19.2%,14.6µM*,?,13µM*
Cc1ccc(C)c(N=Nc2ccc(O)c3ncccc23)c1,10.5%,0.112µM*,2.06µM*,-75.5%,2.06µM*
Cc1ccc(C)c(SCC(=O)Nc2cccc(S(=O)(=O)NC3=NCCCCC3)c2)c1,-2.7%,15.7%,-26.7%,-11.5%,?
CCc1cnc2c(c1SCC(=O)c1ccc(Cl)cc1)c(=O)n(C)c(=O)n2C,-2.6%,nt,13µM*,nt,20.6µM*
COc1cc(-c2nc3cnccn3c2NC(C)(C)CC(C)(C)C)ccc1O,nt,0.3%,?,-0.8%,?
Cc1ccnc(NC(=O)CCC(=O)N(CC(=O)NC(C)(C)C)Cc2ccc3c(c2)OCO3)c1,4.9%,9.7%,?,-0.5%,-23.4%
Cc1cccc2sc(N(Cc3cccnc3)C(=O)CCOc3ccccc3)nc12,5.2%,nt,?,nt,?
C/C=C(\C)C(=O)NCCN1C2=NC[C@H](C(C)C)N2C[C@H]1Cc1ccc(O)cc1,2.6%,-23.0%,-0.2%,-10.0%,-5.4%
O=C(NCC(c1ccc(F)cc1)N1CCOCC1)c1cccc(Br)c1 (stereo not drawn),4.2%,13.3%,?,16.1%,?
COc1ccc([C@@H]2C[C@@H](c3ccccc3)Oc3cc(C)cc(C)c32)cc1,0.0%,12.3%,-22.2%,-2.2%,?
CCNc1nc(Nc2ccc(C)c(Cl)c2)c2cnn(C)c2n1,nt,-13.7%,18.4µM*,-8.3%,1.64µM*
CC(NC(=O)CC(c1ccccc1)c1cc(Cl)ccc1O)c1ccccc1 (stereo not drawn),0.0%,38.6%,14.6µM*,3.2%,20.6µM*
Oc1c(/C=N/Nc2cccc3cccnc23)ccc2ccccc12,9.1%,12.6µM*,?,?,?
CCc1cccc(CC)c1NC(=S)N1CCn2cccc2C1c1ccncc1 (stereo not drawn),1.3%,-25.0%,7.5%,-3.8%,13.1%
Cc1ccc(C(C)C)c(OCCN)c1,-2.1%,-15.1%,-29.1%,-4.5%,?
SMILES,TDP1 inh,RORg inh,DT40 TDP1 CPT,Gal4-VP16 FLuc,DT40 TDP1 no CPT
CCOc1ccc(S(=O)(=O)c2cn(Cc3cc(C)ccc3C)c3ccc(OCC)cc3c2=O)cc1,6.4%,nt,?,nt,?
COc1ccc(NC(=O)C2CCCN(c3ncccn3)C2)cc1 (stereo not drawn),-1.2%[0.0935 µM],1.8%,-1.3%,13.8%,-5.3%
CC(C(=O)OCC(=O)c1ccccc1)N1C(=O)C2C3CCC(C3)C2C1=O (stereo not drawn),7.9%,2.1%,-9.4%,0.7%[10 µM],-22.8%
COc1cc(OC)c(NC(=O)c2nnn(Cc3ccc(C)cc3)c2N)cc1Cl,4.6%,nt,18.4µM*,nt,11.6µM*
O=C(Nc1ccccc1)c1oc2ccccc2c1NC(=O)C1CC1,2.3%,-37.0%,?,?,?
CCOc1ccccc1NC(=O)c1oc2ccccc2c1NC(=O)C1CCCO1 (stereo not drawn),1.2%,-36.5%,16.4µM*,-14.0%,9.2µM*
O=c1[nH]c(SCc2ccccc2)nc2c1sc1ccccc12,2.3%,2.1%,5.6%,-7.4%,-4.8%
CCN(CC)S(=O)(=O)c1ccc(OC)c(NC(=O)c2cc([N+](=O)[O-])ccc2N2CCOCC2)c1,nt,nt,?,nt,16.4µM*
CNc1ncnc2c1ncn2[C@H]1C[C@H](O)[C@@H](CO)O1,8.5%,nt,?,nt,7.31µM*
Cc1cc(O)c(/C=N/Nc2ccccc2Cl)c(=O)o1,9.8%,-8.1%,0.6%,2.2%,-19.0%
O=S(=O)(NC(=S)NC1CCCCC1)c1ccccc1,2.5%,4.47µM*,-4.2%,?,1.3%
COc1ccc(C(=O)C2CCCN(C(=O)c3cccnc3OC)C2)c(C)c1 (stereo not drawn),2.7%,41.9%,?,-5.3%,?
COc1cc2oc(=O)cc(-c3ccc(-c4ccc(NC(C)=O)cc4)cc3)c2c(OC)c1OC,1.0%,3.1%,nt,-4.5%,nt
CN(C)CCNC(=S)Nc1ccc(-c2nc3ccccc3[nH]2)cc1,2.6%,-44.1%,-3.4%,?,-4.6%
CN(C)c1ccc(CN(CC2CCCO2)C(=O)COc2ccc(Cl)cc2)cc1 (stereo not drawn),9.3%,nt,25.9µM*,nt,18.4µM*
CC(=O)OC1c2c(ccc3ccc(=O)oc23)OC(C)(C)C1OC(=O)CC(C)C (stereo not drawn),0.0%,?,23.1µM*,?,18.4µM*
O=C(CCc1nc2ccccc2c(=O)[nH]1)N1CCCc2ccccc21,-8.7%,nt,?,nt,8.2µM*
Cc1ccc2nc(NC(=O)CCn3cccc3)sc2c1,0.0%,14.9%,-18.9%,-3.3%,?
CCn1c(O)c(N=NC(=O)c2cccs2)c2ccccc21,10.0%,10.5%,23.1µM*,9.8%,14.6µM*
Cc1ccc(C(=O)COC(=O)C(C)N2C(=O)C3C4C=CC(C4)C3C2=O)cc1 (stereo not drawn),2.4%,?,2.9%,8.0%,-7.6%
COc1ccc(Nc2ncnc3onc(C)c23)c(OC)c1,-1.1%,nt,3.3%,nt,-9.0%
O=C(O)c1ccc(-c2nnc(-c3ccccc3)o2)cc1,nt,-19.5%,?,-19.0%,-18.9%
COC(=O)C1C(=O)C2=C(CC1C)NC(C)=C(C(=O)OCc1ccc(OC)cc1)C2c1ccc(C)o1 (stereo not drawn),4.3%,-0.2%,?,-2.9%,10.3µM*
NC(=Nc1nc(-c2ccccn2)cc2ccccc12)c1ccccn1,nt,nt,0.0146µM*,nt,0.0184µM*
COc1ccc(C(C)C)cc1-c1cc(C(=O)NCc2cc(C(F)(F)F)cc(C(F)(F)F)c2)[nH]n1,nt,nt,?,nt,-23.3%
